Screening results deposited in PubChem by National Center for Advancing Translational Sciences (NCATS).
D2 ag-1: D2 dopamine receptor (human) agonism; HEK293 T-REx D2 cells, calcium flux agonist mode; activation, % at 2 µM; actives 0.53% (n = 340,000);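 active = activation over 3 SD above normal in the single-dose calcium agonist read, cut at about 30% in these data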; note: 0% is about no effect
Target sequence (P14416 whole entry, looked up): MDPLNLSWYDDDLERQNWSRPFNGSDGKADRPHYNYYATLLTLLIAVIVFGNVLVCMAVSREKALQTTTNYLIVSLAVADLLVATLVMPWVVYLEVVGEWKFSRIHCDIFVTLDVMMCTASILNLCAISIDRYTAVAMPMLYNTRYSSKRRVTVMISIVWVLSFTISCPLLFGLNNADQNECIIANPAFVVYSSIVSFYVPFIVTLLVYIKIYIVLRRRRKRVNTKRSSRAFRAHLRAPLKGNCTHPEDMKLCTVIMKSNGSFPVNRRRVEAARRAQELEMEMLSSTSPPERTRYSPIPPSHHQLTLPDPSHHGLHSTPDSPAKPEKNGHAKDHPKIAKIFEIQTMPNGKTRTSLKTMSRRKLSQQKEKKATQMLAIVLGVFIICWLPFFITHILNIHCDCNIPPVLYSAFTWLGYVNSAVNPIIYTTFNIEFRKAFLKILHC
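HEK293 Trex D2 cells, tetracycline-induced, o/n 30 C 5% CO2; no-wash Ca dye, RT 30–90 min; 10-cycle baseline, 23 nl cpd added, kinetic Ca read 180 s; agonist hits = positive Ca response.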
D2 PAM-1: potentiates the human D2 dopamine receptor allosterically; P14416; DiscoveRx D2 beta-arrestin cells, luminescence, 90 min; 100% = 57 uM dopamine signal; AID 624464; potentiation, % (test concentration not listed); actives 0.23% (n = 360,000); in the data active = potentiation above about 50%
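D2 cells co-treated with compound plus 50 nM dopamine (EC20) for 90 min at 37 deg C to detect potentiation. Beta-arrestin recruitment was read as enzyme-fragment luminescence after 1 h at ambient temperature. Full response was set by 57 uM dopamine.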
D2 PAM-2: positively modulates the human D2 dopamine receptor allosterically. AID 485347. P14416. HEK293 T-REx D2, calcium flux, EC20 dopamine potentiation. actives 0.34% (n = 340,000). potentiation, % at 10 µM;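 active = potentiation over 3 SD above the plate norm, cut at about 30% in these data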; note: 0% is about no effect
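Tetracycline-induced Hek293 Trex D2 cells, force-coupled to calcium, loaded with no-wash calcium dye. Compound added with 180 s kinetic read for agonism, then EC20 dopamine and a further 180 s read for potentiation.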
D2 ag-2: human D2 receptor agonism in beta-arrestin assay; activation, % (no concentration beside the values); P14416; DiscoveRx PathHunter D2 beta-arrestin, luminescence, 90 min; 100% = 57 uM dopamine signal; actives 0.084% (n = 360,000); in the data active = activation above about 40%
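Agonist mode: compounds alone added to overnight-plated D2 PathHunter cells for 90 min at 37 C, with 57 uM final dopamine (EC100) defining full response. Beta-arrestin recruitment detected by chemiluminescent reagent, read after 1 h at ambient temperature.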
D2 antag: antagonists of human D2 dopamine receptor; P14416; HEK293 TREx D2 cells, calcium flux, dopamine EC80; inhibition, % at 10 µM; actives 2% (n = 340,000); AID 485344; in the data active = inhibition above about 30%; inactive = below that, where a call was filed; note: 0% is about no effect
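Cells plated overnight at 30 C with tetracycline; no-wash calcium dye, 30–90 min RT; 10 s baseline; compound pinned; 180 s read; EC80 dopamine added; another 180 s read.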
An asterisk follows results filed as active; u = inconclusive; x = no result given; ! = not confirmed by another sample. An excerpt weighted towards active compounds, which were near 2.4% of everything screened.

SMILES | D2 ag-1 | D2 PAM-1 | D2 PAM-2 | D2 ag-2 | D2 antag
CC(=O)Nc1cc(-c2ccoc2)cn2c(-c3ccccc3)cnc12 | x | -8 | x | -5 | x
N#CCC1c2ccccc2CCN1C(=O)Nc1ccc(C(F)(F)F)cc1 (stereo not drawn) | 0 | -16 | -25 | 0 | 65*
O=C1N(CN2CCN(c3cccc(Cl)c3)CC2)c2ccccc2C12OCCCO2 | 1 | -17 | -22 | -1 | 33*
CN(C)CCOCCOc1ccc(Cl)cc1C(C)(C)C | 0 | -10 | -17 | -5 | 64*
Cc1c(Cl)cccc1NC(=O)c1cnc2sc(N3CCOCC3)nn2c1=O | 0 | x | 12 | x | x
N/C(Cc1ccc(Cl)cc1Cl)=N\OC(=O)Cc1cccs1 | 0 | -1 | 7 | -1 | 3
CN(C)c1nc(SCC(=O)Nc2ccccc2)nc(N2CCOCC2)n1 | 1 | 2 | 2 | -18 | 31*
CCCC(C)c1nnc(NC(=O)CCS(=O)(=O)Cc2ccccc2)s1 (stereo not drawn) | 0 | -7 | -9 | -8 | -15
Cc1c(F)cccc1NC(=O)C1CCCN1S(=O)(=O)c1ccc(F)cc1 (stereo not drawn) | 0 | x | -10 | x | x
CCc1nc2ccc(C(=O)Nc3cccc(OCC(=O)N(C)C)c3)cn2c1N(C)C(=O)c1cccc(OC)c1 | x | -1 | x | -4 | x
CCc1ccc(NC(=S)NC2CC3CCCC(C2)N3Cc2ccccc2)cc1 (stereo not drawn) | 0 | -21 | 8 | -2 | 40*
O=C(C1CC1)N1CCc2cc(Br)cc(S(=O)(=O)N3CCCCCC3)c21 | 1 | -6 | 10 | -1 | -13
CCN(CC)S(=O)(=O)c1ccc2c(c1)c(=O)c(C(=O)N1CCN(c3cc(C)ccc3C)CC1)cn2C | 0 | x | -10 | x | x
Clc1cccc(OCCCCN2CCCCC2)c1 | 1 | -4 | -25 | -4 | 77*
Cn1cnc(S(=O)(=O)N2CCCC(C(=O)Nc3ccc(OC(F)(F)F)cc3)C2)c1 (stereo not drawn) | 2 | x | x | x | x
CC(=O)c1cccc(-n2c(=O)c3c4c(sc3n(CC(=O)c3ccc(Cl)cc3)c2=O)CN(C(C)=O)CC4)c1 | 1 | x | -3 | x | x
CCOC(=O)CSc1nc2cc3c(cc2c(=O)n1CCCC(=O)NCc1ccc2c(c1)OCO2)OCO3 | 0 | x | 3 | x | x
CCC(C(=O)Nc1cc(Cl)ccc1OC)c1ccccc1 (stereo not drawn) | 0 | -9 | 11 | -4 | 4
Cc1ccc(C(=O)c2cnc3ccccc3c2-c2ccccc2)cc1 | 2 | -7 | 31* | -4 | -4
NC(=O)COC(=O)c1c2c(nc3ccccc13)CCCCC2 | x | -3 | x | -6 | x
CC1CCC(C(=O)NC(C(=O)OCC(=O)c2ccc(Br)cc2)C(C)C)CC1 (stereo not drawn) | -1 | x | -17 | x | x
COc1ccccc1N1CCN(Cc2nc(N)nc(Nc3ccc(C)c(Cl)c3)n2)CC1 | 1 | -7 | x | 1 | 55*
CCOC(=O)C1CCCN(S(=O)(=O)c2cc3c4c(c2)CCN4C(=O)CC3)C1 (stereo not drawn) | 0 | -2 | 16 | u | -6
CC(C)OP(=O)(OC(C)C)C(Nc1ccc(C(=O)O)cc1)c1ccccc1 (stereo not drawn) | 1 | -7 | 30* | -7 | -4
COc1cc(C(=O)N(Cc2cccnc2)Cc2cc3cc4c(cc3[nH]c2=O)OCCO4)cc(OC)c1OC | 0 | 5 | 7 | -3 | 37*
SMILES | D2 ag-1 | D2 PAM-1 | D2 PAM-2 | D2 ag-2 | D2 antag
CC12C(=O)N(c3ccccc3C(=O)O)C(=O)C1C1C=CC2C1 (stereo not drawn) | 4 | 11 | -8 | -1 | 36*
CCOC(=O)c1cc2sccc2n1CC(=O)N1CCc2ccccc21 | 0 | -6 | 34* | -1 | 0
O=C(O)c1nn2cc(CCO)cnc2c1Cl | 1 | -5 | 34* | 1 | -6
Cc1ccc(C)c(S(=O)(=O)NCC(c2ccco2)S(=O)(=O)c2ccc(F)cc2)c1 (stereo not drawn) | 1 | x | 8 | x | x
CCCCSc1nnc(-c2c[nH]c3ccccc23)n1C | 0 | -5 | -2 | 11 | 8
CCn1c(CCNS(=O)(=O)c2ccccc2Br)nnc1SC | 1 | -6 | -3 | -1 | -22
Cc1cccc(C)c1OCC(=O)NNC(=O)CCNC(=O)c1ccc(Br)cc1 | 0 | 64* | 0 | -5 | -3
Cc1sc(NC(=O)CSc2nc(N)n(CC(=O)c3ccccc3)n2)c(C#N)c1C | 33* | 5 | -24 | 2 | -22
Cc1cc(NC(=O)c2ccc(-c3ccc(Br)cc3)o2)cc(-c2nc3ncccc3o2)c1O | 0 | x | 11 | x | x
OC1CCN(Cc2ccc(OCc3ccccc3)cc2)CC1 | -1 | -18 | -8 | 5 | 5
CCOc1ccccc1C(O)C1=CC(=O)c2ccccc2C1=O (stereo not drawn) | x | 58* | x | 1 | x
CC1CCCC(NC(=O)COC(=O)c2cccc(NS(=O)(=O)/C=C/c3ccccc3)c2)C1C (stereo not drawn) | -1 | 25 | 17 | 2 | 50*
Cc1cccc(CN2CCc3c([nH]c4ccccc34)C2)c1 | 1 | -11 | -23 | -6 | 56*
Cn1c2ccc(F)cc2c2ncn(CCN3CCOCC3)c(=O)c21 | 2 | -3 | -2 | -1 | 5
COCCCNC(=O)c1c[nH]c2ccc(S(=O)(=O)N3CCc4ccccc43)cc2c1=O | 0 | 7 | 38* | 7 | -8
Cn1cc(S(=O)(=O)N2CCN(c3ccccc3F)CC2)c(=O)n(C)c1=O | 0 | -9 | 0 | -3 | 32*
CCCc1cc(C(=O)NNC(=S)NC2CCCCC2)cs1 | 0 | -25 | -25 | -13 | 2
COc1cc(C(=O)ON=C2C3CC4CC(C3)CC2C4)cc(OC)c1OC | -1 | 18 | 3 | 45* | -16
COC(=O)C/C=C/[C@@H](C)[C@@H](/C=N/OC[C@@H](C)[C@H](OCc1ccccc1)C(C)C)NS(=O)(=O)c1ccc(C)cc1 | x | x | 2 | x | x
Cc1ccc2scc(N3CCCCC3C)c(=O)c2c1 (stereo not drawn) | -1 | x | 11 | x | x
O=C(OCC(=O)N1CCc2ccccc21)c1n[nH]c(=O)c2ccccc12 | 0 | -1 | -4 | 2 | 11
CC(=O)c1ccc(NC(=O)N[C@@H](CC(C)C)C(=O)O)cc1 | 0 | -22 | -8 | -5 | -11
COc1ccc(-c2noc(CNC(=O)c3ccco3)n2)cc1 | 1 | x | 6 | x | x
O=C(Nc1ccc(S(=O)(=O)N2CCCC2)cc1)c1ccc(CN2CCc3ccccc3C2)cc1 | 3 | -36 | -16 | 1 | 64*
CCOc1ccc(CN2CCN(Cc3cccc4c3OCO4)CC2CCO)cc1 (stereo not drawn) | 1 | -4 | -29 | -5 | -28
